KDM5B inhibitor = KDM5B demethylase inhibition; KDM5B demethylase, FDH-coupled NADH fluorescence (FDH is formaldehyde dehydrogenase); Q9UGL1; Potency, µM (doses to about 57.7 µM), usual class: inhibitors; 220,000 compounds, 2.6% hits; active = well fitted inhibition curve with a large enough effect; also: 0% is about no effect; nearly all actives have a fitted effect of over 70% in size
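Compound dilutions met 200 nM (final) KDM5BΔAP for 10 min at room temperature before substrate addition. The substrate mix held 12.5 µM H3K4me3 with cofactors 25 µM α-ketoglutarate and 50 µM Fe²⁺. NADH signal gain over 30 min defined activity.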
Active calls of the source: *; i = inactive. The entries come from a sample that favours hits as a whole. Potency is read from the fitted curve at half-maximal effect.

SMILES	KDM5B inhibitor
O=C(NCc1nnc2n1C(C(=O)O)CC2)c1ccccc1 (stereo not given)	100µM*
O=C(CCCc1ccccc1)N1C[C@@H](CO)[C@H](c2nc(C3CC3)no2)C1	i
Cc1cccc(OCC(=O)NCCCNC(=O)c2ccncc2)c1	i
O=C(Nc1c(-c2ccc(F)cc2)nc2ccccn12)c1ccc(F)cc1	i
O=C(c1nc(-c2ccc(F)cc2)c2ccccn12)N1CCN(c2ncccn2)CC1	28µM*
Fc1cccc(CN2CCCC3(CCN(c4cnccn4)C3)C2)c1F (stereo not given)	28µM*
Cc1ccc(-c2nc(C(=O)N3CCN(c4ccccc4)CC3)no2)cc1	i
O=C(NCc1nnc2cc(-c3nc(C4CC4)no3)ccn12)c1nccc2ccccc12	28µM*
COc1ccc(-c2nn3c(-c4ccccc4)nnc3c3ccccc23)cc1	i
O=C(NCCSC1CCCC1)C1CCCO1 (stereo not given)	i
O=C(c1ccccc1)N1CCC2(CCCCO2)CC1	i
CCC(=O)N1c2ccccc2CC1C(=O)NCc1cc(OC)ccc1OC (stereo not given)	i
O=C(CC1CNCCO1)N1CCc2nc(-c3ccc(Cl)cc3)[nH]c2C1 (stereo not given)	25µM*
COc1ccc(OC)c(S(=O)(=O)n2nc(C)c(S(=O)(=O)N3CCCC3)c2C)c1	i
CC(=O)Nc1cccc(-c2cnc3n[nH]c(-c4ccccc4C)c3n2)c1	40µM*
Cc1cc2cc(-c3c(C)noc3C)nc(Nc3ccc(Cl)cc3)c2o1	22µM*
COc1ccccc1-c1cc(C(=O)N2CCCC2)nc2c1cnn2C	79µM*
COCCN1CC2(CCCN(C(=O)c3n[nH]c4ccc(C)cc34)C2)CCC1=O (stereo not given)	i
Cc1ccc(C)c(NC(=O)Cn2c(=O)n(Cc3cccs3)c(=O)c3cccnc32)c1	i
CCC(=O)N1CCc2cc(Br)cc(S(=O)(=O)CCC(=O)Nc3ccc(C)c(F)c3)c21	i
Cc1c(C(=O)OCC2CCCCC2)[nH]c2c1C(=O)CC(c1ccc(Cl)cc1)C2 (stereo not given)	i
CC(=O)c1cccc(NC(=O)CSc2nnc3ccc(-c4ccc(F)cc4)nn23)c1	i
Cc1[nH]c2ccc(F)cc2c1CC(=O)N1CCCC1	i
CCc1ccc(NC(=O)c2ccc(Cn3ccn4nc5c(c4c3=O)CCCC5)cc2)cc1	i
O=[S+]1([O-])NC2(CCN(Cc3cccnc3)CC2)COc2ccccc21	i
SMILES	KDM5B inhibitor
CCOc1ccc(S(=O)(=O)N2CCN(c3ccc(C)c(Cl)c3)CC2)c2ccccc12	i
c1cncc(CN2CC[C@H](c3nnc(Cc4c[nH]c5ccccc45)o3)C2)c1	i
O=C(CC(c1ccc(F)cc1)N1Cc2ccccc2C1=O)NCCc1ccccc1 (stereo not given)	i
O=C(CCC1CCN(c2cc(NC3CC3)ncn2)CC1)NCc1ccccc1Cl	i
Cc1cccc(OCCc2noc(C3CCCCN3C(=O)c3ccccn3)n2)c1 (stereo not given)	i
COCCNC(=O)[C@@H]1C[C@H](Oc2cccnc2)CN1C(=O)COc1ccc(F)cc1	i
CC(=O)c1ccc(NC(=O)COc2ccccc2-c2nc(C(C)C)no2)cc1	i
CC(=O)C1=C(c2ccc(C)c(C)c2)N(C(C)=O)n2c(nnc2-c2ccc(Cl)cc2)S1	i
COc1ccccc1-c1cn2c(n1)CO[C@@H](CNC(=O)Nc1ccc(F)cc1)C2	i
COCCNC(=O)C(c1ccc(F)cc1)N(Cc1ccco1)C(=O)CCC(=O)Nc1ccccn1 (stereo not given)	i
COc1ccc(NC(=O)c2ccccc2Cl)c2cccnc12	i
COc1cc(C(=O)NCc2nc(C)cs2)ccc1OC1CCN(C(C)=O)CC1	i
O=C(c1cc2ccccc2[nH]1)N1CCCC(n2cc(-c3nc(-c4ccccc4)no3)nn2)C1 (stereo not given)	18µM*
Cc1cc(Nc2ccc(Cl)c(Cl)c2)nc(-c2ccccc2O)n1	i
O=C(Nc1ccc(-c2nnc3n2CCCC3)cc1)C1CCCC1	i
O=C(O)C1(CC2CC2)CCCN(Cc2ncccn2)C1 (stereo not given)	i
COC(=O)[C@@H]1Cc2ncn(Cc3ccc(Cl)cc3)c2CN1C(=O)CC(C)(C)CC(=O)O	i
COc1ccc(C=O)cc1C(C)(C)C	i
O=C1CC(c2ccccc2)N(C(=O)CNC(=O)c2ccc3cc[nH]c3c2)CCCCCN1 (stereo not given)	25µM*
Cc1noc(C)c1C(=O)N1Cc2ccccc2OC2(CCN(C(=O)NC(C)C)CC2)C1	i
O=C(Cc1c[nH]c2ncc(-c3cccc(CO)c3)cc12)N1CCOCC1	28µM*
CC(C)Cn1nc(-c2ccccc2)c2ccccc2c1=O	i
Cc1ccccc1S(=O)(=O)N1CCC2(CC1)CC(CC(=O)NC1CC1)CCO2 (stereo not given)	i
CCn1nc(C(=O)OC(C)C(=O)Nc2ccc(N3CCOCC3)cc2)c2ccccc2c1=O (stereo not given)	i
O=C(NCc1ccc2c(c1)OCO2)c1nc(-c2ccsc2)c2ccccn12	14µM*
SMILES	KDM5B inhibitor
CC1CCC(NC(=O)c2ccc3c(c2)N(Cc2ccccc2)C(=O)c2ccccc2S3=O)CC1 (stereo not given)	i
COc1ccccc1-c1cc2c(ccn2C)c(C(=O)NCCc2cnc[nH]2)n1	40µM*
COc1cc(/C=C(\C#N)c2nc3ccccc3[nH]2)cc(OC)c1OC	i
O=C(NCc1ccc2c(c1)OCO2)c1cc(=O)c2ccccc2o1	i
COc1ccc(OC)c(NC(=O)/C=C/c2nc3ccccc3o2)c1	i
COc1ccc(CN2CC3(CCN(C(=O)c4cccc(C)c4)CC3)C2=O)cc1	i
Cc1nn(-c2ccc(=O)[nH]n2)c2c1C(c1ccc3nccnc3c1)CC(=O)N2 (stereo not given)	i
CC(C)CN1CCC[C@H]1c1nc(-c2ccnc(N3CCOCC3)c2)no1	32µM*
COc1ccc(CCCN2C(=O)O[C@@H]3CN(c4nc(C)cc(C)n4)C[C@@H]32)cc1	i
Cc1ccc(NC(=O)C(=O)c2c[nH]c3ccccc23)cc1F	i
O[C@@H]1C[C@@H](c2nnc3n2CCN(Cc2cccc4[nH]ccc24)C3)N(Cc2ccccc2)C1	25µM*
c1ccc(CCCc2noc(-c3ccc(N4CCOCC4)nc3)n2)cc1	35µM*
CSCC(=O)N[C@H]1CCN2C(=O)c3cc(-c4cccc(C)c4C)ccc3NC(=O)[C@H]12	i
Cc1cccc(C)c1-c1nc(C(=O)N2CCC(C#N)CC2)n2ccccc12	100µM*
COCC(=O)Nc1nc2c(s1)C[C@@H]1[C@](C)(CO)[C@H](O)CC[C@@]1(C)[C@@H]2CC(=O)NCc1cccnc1	i
O=C(CN1c2ccccc2Sc2ccccc21)N/N=C/c1ccc(Cl)cc1	i
Cc1ccc(CN2CC[C@H](c3nc4cc(C)ccc4o3)C2)cc1	i
Cc1ccc(-c2noc([C@@H]3CCCN3C(=O)Cc3ccccc3)n2)cc1	i
Brc1ccc(-c2nnc(COc3cccc(-n4cnnn4)c3)o2)s1	i
CC(=O)N1CC(CO)C2(CCN(C(=O)c3nccc4ccccc34)CC2)C1 (stereo not given)	i
O=C(N[C@H]1CCN2C(=O)c3cc(-c4ccc(F)cc4F)ccc3NC(=O)[C@@H]2C1)c1cccs1	i
Cc1ccc(C2=NC3(CCN(C(=O)c4ccc(F)c(F)c4)CC3)ON2)cc1	i
CN(C)C(=O)c1cc(C(C)(C)C)nc2c1cnn2C	i
O=C(NCCc1cccnc1)c1ccc(C(F)(F)F)cc1	i
